Measured values as given in PubChem BioAssay (Tox21).
Inconclusive results are not listed. Activity calls are given as the source filed them. Unless noted, calls come from the whole dose curve.

Tests used:
[1] = Nuclear factor erythroid 2-related factor 2/antioxidant responsive element (Nrf2/ARE) small molecule agonists: qHTS cell viability counter screen in human keratinocytes (AID 1919968; active = well fitted curve in the direction sought with a large enough effect in the repeat runs; an effect the other way counts as inactive or inconclusive; note: nearly all actives have a fitted effect of over 55% in size)
How it was run: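 Measured as CellTiter-Fluor fluorescence, this readout tracks cytotoxicity in the same wells as the ARE-luciferase screen. HaCaT reporter cells (1,500/well) received compounds after a 5 h pre-incubation and were exposed for 23 h.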

[2] = Nuclear factor erythroid 2-related factor 2/antioxidant responsive element (Nrf2/ARE) small molecule agonists: luciferase reporter gene qHTS assay in human keratinocytes (AID 1919969); note: nearly all actives have a fitted effect of over 35% in size; note: potency is the fitted concentration of half-maximal effect
[3] = target: Gonadotropin-releasing hormone receptor (Homo sapiens) (UniProt P30968); experiment: Human gonadotropin-releasing hormone receptor (GnRHR) small molecule agonists, calcium flux assay in GnRHR-HEK293 cells (AID 1920063); note: nearly all actives have a fitted effect of over 35% in size
Chain of Gonadotropin-releasing hormone receptor (Homo sapiens) (P30968 whole entry, looked up): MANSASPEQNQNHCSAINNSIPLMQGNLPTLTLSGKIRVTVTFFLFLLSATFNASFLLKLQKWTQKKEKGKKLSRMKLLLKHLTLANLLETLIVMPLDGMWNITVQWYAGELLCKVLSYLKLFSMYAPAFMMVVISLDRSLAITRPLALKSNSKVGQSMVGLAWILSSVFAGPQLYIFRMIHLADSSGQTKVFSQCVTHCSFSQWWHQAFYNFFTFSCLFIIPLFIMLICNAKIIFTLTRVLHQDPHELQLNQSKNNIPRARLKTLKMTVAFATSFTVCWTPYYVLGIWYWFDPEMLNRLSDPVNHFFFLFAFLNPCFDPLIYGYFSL
How it was run: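 Fluorescence kinetics (480 nm excitation, 540 nm emission; 3 min, 1 s steps) report calcium mobilisation in human GnRHR-HEK293 cells in agonist mode. Dye incubation: 1 h, 37 C.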

[4] = target: KiSS-1 receptor (Homo sapiens) (UniProt Q969F8); experiment: Human kisspeptin (KISS1R) small molecule agonists, calcium flux assay in KISS1R-HEK293 cells (AID 1920064; active = well fitted curve in the direction sought with a large enough effect in the repeat runs; an effect the other way counts as inactive or inconclusive)
Chain of KiSS-1 receptor (Homo sapiens) (Q969F8 whole entry, looked up): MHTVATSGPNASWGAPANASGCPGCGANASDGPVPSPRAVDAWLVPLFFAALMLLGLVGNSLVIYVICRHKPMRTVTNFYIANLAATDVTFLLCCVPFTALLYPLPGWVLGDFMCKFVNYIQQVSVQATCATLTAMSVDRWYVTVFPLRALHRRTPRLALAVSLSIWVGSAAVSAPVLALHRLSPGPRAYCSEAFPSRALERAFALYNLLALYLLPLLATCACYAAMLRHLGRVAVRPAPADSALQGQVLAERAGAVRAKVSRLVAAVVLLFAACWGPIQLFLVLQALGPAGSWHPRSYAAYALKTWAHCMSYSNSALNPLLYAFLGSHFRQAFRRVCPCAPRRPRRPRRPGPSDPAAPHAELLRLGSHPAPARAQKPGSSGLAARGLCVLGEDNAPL
How it was run: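 Measures KISS1R agonism through calcium-sensitive dye fluorescence in stably transfected HEK293 cells, read for 3 min after pin-tool compound delivery; 15-point titrations in triplicate.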

[5] = G protein-coupled receptor (GPCR) small molecule agonists, calcium flux assay: HEK293 wild type cell line counter screen (AID 1920065)
How it was run: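 Readout: fluorescence at 480 nm excitation/540 nm emission, sampled at 1 s intervals for 3 min. Cells had been cultured 18 h, then dye-loaded 1 h at 37 C before compound or ATP addition.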

[6] = p53 small molecule agonists, cell-based qHTS assay with human liver microsomes: qHTS cell viability counter screen (AID 1963579); note: nearly all actives have a fitted effect of over 45% in size
How it was run: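 p53RE-bla cells (4,000/well) were pre-incubated 5 h at 37 C, then given compounds in DMSO plus human liver microsomes (0.5 mg/mL final) and NADPH (0.5 mg/mL final) for 16 h at 37 C. Viability was read by CellTiter-Glo luminescence.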

[7] = p53 small molecule agonists, cell-based qHTS assay with rat liver microsomes: qHTS cell viability counter screen (AID 1963580); note: nearly all actives have a fitted effect of over 45% in size
How it was run: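 HCT-116 p53RE-bla, 4,000 cells/well, 5 h pre-incubation; cpd + rat liver microsomes 0.5 mg/mL + NADPH 0.5 mg/mL (final); 16 h, 37 C; CellTiter-Glo, 30 min RT; luminescence.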

[8] = p53 small molecule agonists, cell-based qHTS assay: qHTS cell viability counter screen (AID 1963581); note: nearly all actives have a fitted effect of over 45% in size
How it was run: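 In the same plates used for the p53 bla reporter, HCT-116 cells given compounds for 16 h at 37 C received CellTiter-Glo; luminescence was recorded 30 min later at room temperature.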

[9] = target: 5-hydroxytryptamine receptor 2A (Homo sapiens) (UniProt P28223); experiment: 5-hydroxytryptamine receptor 2A (HTR2A) small molecule antagonists, cell-based qHTS assay (AID 1963586); note: nearly all actives have a fitted effect of over 45% in size
Chain of 5-hydroxytryptamine receptor 2A (Homo sapiens) (P28223 whole entry, looked up): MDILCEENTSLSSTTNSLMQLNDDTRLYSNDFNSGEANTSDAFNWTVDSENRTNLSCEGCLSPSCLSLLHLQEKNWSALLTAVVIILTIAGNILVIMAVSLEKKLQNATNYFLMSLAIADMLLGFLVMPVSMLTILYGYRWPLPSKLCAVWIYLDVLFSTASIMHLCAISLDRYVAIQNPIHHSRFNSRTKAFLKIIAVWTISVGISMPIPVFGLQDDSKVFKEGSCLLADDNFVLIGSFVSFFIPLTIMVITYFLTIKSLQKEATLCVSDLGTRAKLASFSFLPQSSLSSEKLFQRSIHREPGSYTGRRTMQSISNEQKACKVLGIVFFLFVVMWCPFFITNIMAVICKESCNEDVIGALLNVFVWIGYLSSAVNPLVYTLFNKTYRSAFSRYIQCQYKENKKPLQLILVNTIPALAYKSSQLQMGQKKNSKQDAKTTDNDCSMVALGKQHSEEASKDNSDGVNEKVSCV
How it was run: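 Antagonist-mode intracellular calcium assay: DOI (4 nM) added after 5 min compound pre-incubation at room temperature to dye-loaded HTR2A-CHO cells. Fluorescence followed for 3 min, sampled every second.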

[10] = target: 5-hydroxytryptamine receptor 2A (Homo sapiens) (UniProt P28223); experiment: 5-hydroxytryptamine receptor 2A (HTR2A) small molecule agonists, cell-based qHTS assay (AID 1963587); note: nearly all actives have a fitted effect of over 30% in size
How it was run: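 Kinetic calcium-flux fluorescence (2 min, 1 sec intervals) after compound addition in agonist mode. HTR2A-CHO cells were cultured 18 h, then dye-loaded 1 h at 37 C.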

[11] = target: Muscarinic acetylcholine receptor M1 (Homo sapiens) (UniProt P11229); experiment: Cholinergic receptor muscarinic 1 (CHRM1) small molecule antagonists, cell-based qHTS assay (AID 1963588); note: nearly all actives have a fitted effect of over 40% in size
Chain of Muscarinic acetylcholine receptor M1 (Homo sapiens) (P11229 whole entry, looked up): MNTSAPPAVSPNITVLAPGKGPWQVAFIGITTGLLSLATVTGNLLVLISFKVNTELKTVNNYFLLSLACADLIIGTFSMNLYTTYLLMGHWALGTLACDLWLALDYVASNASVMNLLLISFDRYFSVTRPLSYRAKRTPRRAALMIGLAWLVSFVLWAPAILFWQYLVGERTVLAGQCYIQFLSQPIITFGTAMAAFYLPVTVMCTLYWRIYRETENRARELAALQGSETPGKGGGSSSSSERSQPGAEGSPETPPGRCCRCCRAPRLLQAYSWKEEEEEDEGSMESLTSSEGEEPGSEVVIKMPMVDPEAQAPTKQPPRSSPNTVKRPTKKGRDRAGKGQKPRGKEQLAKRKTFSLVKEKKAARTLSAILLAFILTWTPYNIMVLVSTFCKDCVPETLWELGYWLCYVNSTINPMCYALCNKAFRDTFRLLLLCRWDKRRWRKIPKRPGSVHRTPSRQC
How it was run: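 CHRM1-CHO calcium-flux assay, antagonist mode. Cells were seeded 18 h, dye-loaded 1 h at 37 C and given compound for 5 min at RT, then acetylcholine was added at 50nM. FDSS fluorescence was read 3 min; 15 concentrations, three runs.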

[12] = target: Muscarinic acetylcholine receptor M1 (Homo sapiens) (UniProt P11229); experiment: Cholinergic receptor muscarinic 1 (CHRM1) small molecule agonists, cell-based qHTS assay (AID 1963589); note: nearly all actives have a fitted effect of over 35% in size
How it was run: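 Each compound was tested at 15 concentrations across three independent runs on dye-loaded CHO cells stably expressing human CHRM1, reading intracellular calcium fluorescence kinetically at 1 sec intervals.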

[13] = cAMP Responsive Elements (CRE) small molecule antagonists, cell-based qHTS assay (AID 1963591; active = well fitted inhibition curve with a large enough effect in the signal ratio in the repeat runs, not every such curve was filed as active; the % refers to the signal ratio)
How it was run: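 Inhibition of NKH477-driven (0.25 uM final) CRE-beta-lactamase signal in HEK293T cells, 3 h compound exposure at 37 °C, detected by FRET substrate fluorescence.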

[14] = target: Beta-2 adrenergic receptor (Homo sapiens) (UniProt P07550); experiment: Adrenergic beta2 receptor (ADRB2) small molecule antagonists, cell-based qHTS assay (AID 1963592); note: series mostly up to about 92 µM; nearly all actives have a fitted effect of over 50% in size
Chain of Beta-2 adrenergic receptor (Homo sapiens) (P07550 whole entry, looked up): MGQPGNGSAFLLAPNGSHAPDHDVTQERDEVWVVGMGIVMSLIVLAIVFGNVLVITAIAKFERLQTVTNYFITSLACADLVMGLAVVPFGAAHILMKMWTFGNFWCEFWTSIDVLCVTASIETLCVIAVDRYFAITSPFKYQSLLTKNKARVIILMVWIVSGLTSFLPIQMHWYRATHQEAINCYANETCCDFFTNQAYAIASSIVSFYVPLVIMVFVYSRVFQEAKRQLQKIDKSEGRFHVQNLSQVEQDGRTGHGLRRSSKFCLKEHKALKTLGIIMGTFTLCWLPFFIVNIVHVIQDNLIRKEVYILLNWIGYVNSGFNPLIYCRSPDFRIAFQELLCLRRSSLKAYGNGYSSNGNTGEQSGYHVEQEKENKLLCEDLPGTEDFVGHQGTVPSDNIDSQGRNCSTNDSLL
How it was run: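 Cells (CHO, stable ADRB2 overexpression) incubated 18-20hr at 37C; compounds added from DMSO; agonist mix (1nM isoproterenol, 100uM IBMX, 25uM Ro-20-1724) added; 0.5hr RT; d2-cAMP and anti-cAMP-cryptate added; 1hr RT; 665/615 nm read.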

[15] = target: Beta-2 adrenergic receptor (Homo sapiens) (UniProt P07550); experiment: Adrenergic beta2 receptor (ADRB2) small molecule agonists, cell-based qHTS assay (AID 1963593); note: potency is the fitted concentration of half-maximal effect
How it was run: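 CHO cells stably over-expressing ADRB2 were plated overnight at 37C, then dosed with compounds plus a stimulation mix containing 100uM IBMX and 25uM Ro-20-1724 for 0.5hr at room temperature. cAMP was measured by HTRF competition, 1hr.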

[16] = target: D(2) dopamine receptor (Homo sapiens) (UniProt P14416); experiment: Dopamine D2 receptor (DRD2) small molecule agonists, cell-based qHTS assay (AID 1963594); note: nearly all actives have a fitted effect of over 35% in size
Chain of D(2) dopamine receptor (Homo sapiens) (P14416 whole entry, looked up): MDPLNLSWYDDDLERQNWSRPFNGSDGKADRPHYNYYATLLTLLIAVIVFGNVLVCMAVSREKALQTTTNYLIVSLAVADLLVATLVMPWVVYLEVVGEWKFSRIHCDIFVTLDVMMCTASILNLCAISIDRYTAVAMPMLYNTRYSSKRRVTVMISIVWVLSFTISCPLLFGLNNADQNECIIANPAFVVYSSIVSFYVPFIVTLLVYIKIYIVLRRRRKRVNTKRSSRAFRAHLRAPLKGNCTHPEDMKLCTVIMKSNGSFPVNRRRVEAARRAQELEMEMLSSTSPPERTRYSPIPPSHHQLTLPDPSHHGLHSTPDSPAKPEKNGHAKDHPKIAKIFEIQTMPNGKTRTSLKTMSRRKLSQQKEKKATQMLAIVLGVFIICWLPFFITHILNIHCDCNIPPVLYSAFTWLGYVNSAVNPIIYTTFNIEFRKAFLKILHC
How it was run: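 cAMP accumulation in DRD2-HEK293 cells measured by HTRF after 1 h detection; compounds added 10 min before NKH477 (200nM […]) forskolin-analogue stimulation, 30 min at room temperature, with Ro20-1724 present at 0.1 mM final.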

[17] = target: D(2) dopamine receptor (Homo sapiens) (UniProt P14416); experiment: Dopamine D2 receptor (DRD2) small molecule antagonists, cell-based qHTS assay (AID 1963595; active = well fitted inhibition curve with a large enough effect in the signal ratio in the repeat runs, with a control signal flat; the % refers to the signal ratio; note: potency is the fitted concentration of half-maximal effect)
How it was run: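 Human DRD2 antagonist qHTS measuring cAMP by HTRF. The cells are exposed to compound for 10 min, then to NKH477 (200 nM) and quinpirole (12 nM) for 30 min at RT, with Ro20-1724 (0.1 mM) present throughout.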

[18] = cAMP Responsive Elements (CRE) small molecule agonists, cell-based qHTS assay (AID 1963590)
How it was run: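 Cell line: CRE-bla HEK 293T; medium DMEM/10% dialyzed FBS/0.1 mM NEAA/1 mM pyruvate/25 mM HEPES; 3 h compound exposure; beta-lactamase FRET readout after 2 h substrate loading at RT.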

Measured: Potency

COc1ccc(OC)c(Cl)c1
inactive: [1] | [2] | [3] | [4] | [5] | [6] | [7] | [8] | [9] | [10] | [11] | [12] | [13] | [14] | [15] | [16] | [17]

c1cc[c]([Bi]([c]2ccccc2)[c]2ccccc2)cc1
inactive: [1] | [3] | [4] | [5] | [6] | [7] | [8] | [9] | [10] | [11] | [12] | [16]
active: [2] 4.86 µM | [15] 1.72 µM | [17] 9.69 µM

c1cc(CCCc2ccncc2)ccn1
inactive: [1] | [2] | [3] | [4] | [5] | [6] | [7] | [8] | [9] | [10] | [11] | [12] | [18] | [14] | [15] | [16] | [17]

C=C(C)C(=O)OCCO
inactive: [1] | [2] | [3] | [4] | [5] | [6] | [7] | [8] | [9] | [10] | [11] | [12] | [18] | [14] | [16] | [17]

CCCCC=O
inactive: [1] | [2] | [3] | [4] | [5] | [6] | [7] | [8] | [9] | [10] | [11] | [12] | [18] | [14] | [15] | [16] | [17]

CCOc1ccc(NS(=O)(=O)c2ccc(N)cc2)nn1
inactive: [1] | [2] | [3] | [4] | [5] | [6] | [7] | [8] | [9] | [10] | [11] | [12] | [13] | [14] | [16] | [17]

CN(C(=O)CN(CCO)CC(=O)N(C)C(C)(C)Cc1ccccc1)C(C)(C)Cc1ccccc1
inactive: [1] | [2] | [3] | [4] | [5] | [6] | [7] | [8] | [9] | [10] | [11] | [12] | [13] | [14] | [16]

C[Si](C)(C)O[Si](O)(O)O
inactive: [1] | [2] | [3] | [4] | [5] | [6] | [7] | [8] | [9] | [10] | [11] | [12] | [13] | [14] | [15] | [16] | [17]

CC(C)NCC(O)c1cc(O)cc(O)c1 (centres undefined)
inactive: [1] | [2] | [3] | [4] | [5] | [6] | [7] | [8] | [9] | [10] | [12] | [16] | [17]

NC(=O)c1ccccc1
inactive: [1] | [2] | [3] | [4] | [5] | [6] | [7] | [8] | [9] | [11] | [12] | [18] | [13] | [14] | [15] | [16] | [17]

C/C=C1/C(=O)C[C@H]2[C@@H]3CCC4=CC(=O)CC[C@]4(C)[C@H]3CC[C@]12C
active: [2] 68.4 µM
inactive: [1] | [3] | [4] | [5] | [6] | [7] | [8] | [9] | [10] | [12] | [14] | [16] | [17]

COc1cc2c(cc1OC)[C@@H]1CC(=O)[C@@H](CC(C)C)CN1CC2
inactive: [1] | [2] | [3] | [4] | [5] | [6] | [7] | [8] | [9] | [10] | [11] | [18] | [15] | [16] | [17]

FC(F)(Cl)C(F)(Cl)Cl
inactive: [1] | [2] | [3] | [4] | [5] | [6] | [7] | [8] | [9] | [11] | [12] | [18] | [13] | [14] | [16] | [17]

CCOc1ccc(NC(=O)CC(C)=O)cc1
inactive: [1] | [2] | [3] | [4] | [5] | [6] | [7] | [8] | [9] | [10] | [11] | [18] | [14] | [16] | [17]

N#CCCN(CCO)CCO
inactive: [1] | [2] | [3] | [4] | [5] | [6] | [7] | [8] | [9] | [11] | [12] | [18] | [13] | [14] | [15] | [16] | [17]

C[C@H](NC(CCc1ccccc1)C(=O)O)C(=O)N1CCC[C@H]1C(=O)O (some centres undefined)
inactive: [1] | [2] | [3] | [4] | [5] | [6] | [7] | [8] | [9] | [11] | [12] | [18] | [13] | [14] | [15] | [16] | [17]
